# Laboratory results from the supplement of paper PMC9694430.
# Experiments:
# Experiment in all cases: thermal shift delta Tm vs DMSO control; higher = stronger stabilization (binding)
# Conditions in all cases: 12.5 µM; protein concentration 2 µM
# [1] = tested on: LOC_OS04G57630-cb004
# Procedure, shortened: (§1)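 Thermal shift values come from differential scanning fluorimetry on purified rice kinase domains made in E. coli, with melting temperatures obtained from Boltzmann fits. Samples of 19.5 μl held 2 μM kinase, 100 mM potassium phosphate pH 7.5, 150 mM NaCl, 10% glycerol, 5 × SYPRO Orange and compound in DMSO, and were heated from 25°C to 95°C at 0.05°C/s. Each shift is a triplicate mean relative to the DMSO-only protein sample.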
# [2] = tested on: LOC_OS05G07850-cb002
# Procedure, shortened: as §1
# [3] = tested on: LOC_OS05G16824-cb004
# Procedure, shortened: as §1
# [4] = tested on: LOC_OS05G28520-cb001
# Procedure, shortened: as §1
# [5] = tested on: LOC_OS05G30820-cb001
# Procedure, shortened: as §1
# [6] = tested on: LOC_OS05G43570-cb004
# Procedure, shortened: as §1
# [7] = tested on: LOC_OS06G16330-cb003
# LOC_OS06G16330-cb003, sequence (as listed by the source): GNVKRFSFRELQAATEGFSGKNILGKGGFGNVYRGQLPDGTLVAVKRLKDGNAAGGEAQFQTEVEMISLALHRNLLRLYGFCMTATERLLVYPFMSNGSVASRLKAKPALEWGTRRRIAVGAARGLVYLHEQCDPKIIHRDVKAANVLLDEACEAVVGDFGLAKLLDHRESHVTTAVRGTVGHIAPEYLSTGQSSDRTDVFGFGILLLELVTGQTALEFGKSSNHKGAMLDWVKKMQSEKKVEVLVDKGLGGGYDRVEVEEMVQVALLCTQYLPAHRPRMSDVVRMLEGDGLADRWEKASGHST
# Procedure, shortened: as §1
# [8] = tested on: T1, LOC_OS06G22820-cb001
# T1 sequence (whole entry): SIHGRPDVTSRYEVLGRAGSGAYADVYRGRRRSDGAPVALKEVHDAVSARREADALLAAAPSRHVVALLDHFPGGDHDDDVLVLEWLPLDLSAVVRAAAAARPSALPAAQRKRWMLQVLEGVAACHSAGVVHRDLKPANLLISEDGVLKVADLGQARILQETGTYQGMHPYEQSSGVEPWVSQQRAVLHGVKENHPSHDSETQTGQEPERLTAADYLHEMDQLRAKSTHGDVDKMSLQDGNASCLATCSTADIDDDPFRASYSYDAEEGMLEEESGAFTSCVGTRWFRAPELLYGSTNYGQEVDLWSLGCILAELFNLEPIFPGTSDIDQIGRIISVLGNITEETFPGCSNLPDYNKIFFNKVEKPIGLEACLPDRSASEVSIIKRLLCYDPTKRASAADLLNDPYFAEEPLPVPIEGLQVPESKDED
# Procedure, shortened: as §1
# [9] = tested on: LOC_OS07G06570-cb004
# Procedure, shortened: as §1
# [10] = tested on: LOC_OS07G07230-cb001
# Procedure, shortened: as §1
# 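Also: purified Escherichia coli-expressed rice kinase domain construct.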
SMILES,thermal shift delta Tm [1] [°C],thermal shift delta Tm [2] [°C],thermal shift delta Tm [3] [°C],thermal shift delta Tm [4] [°C],thermal shift delta Tm [5] [°C],thermal shift delta Tm [6] [°C],thermal shift delta Tm [7] [°C],thermal shift delta Tm [8] [°C],thermal shift delta Tm [9] [°C],thermal shift delta Tm [10] [°C]
CNS(=O)(=O)C[C@H]1CC[C@H](N(C)c2[nH]cnc3nccc2-3)CC1 [Oclacitinib],0.5,7.33,-0.02,0.31,0.53,0.33,3.72,0.36,1.6,0.51
Clc1ccc(Nc2nnc(Cc3ccncc3)c3ccccc23)cc1 [Vatalanib (PTK787) 2HCl],-0.2,-0.28,-1.81,-0.19,0.45,0.05,0.09,0.55,0.43,0.41
CCc1nc(-c2cccc(C)c2)c(-c2ccnc(NC(=O)c3ccccc3)c2)s1,0.17,4.1,-0.96,0.55,0.63,-0.08,0.66,0.77,1.16,-0.21
O=C1NC(=O)/C(=C/c2cccc(C(F)(F)F)c2)S1,0.39,1.33,-0.21,0.59,0.46,0.27,0.26,0.44,0.68,0.58
O=C1NC(=O)C(c2cnc3ccccn23)=C1c1cn2c3c(cc(F)cc13)CN(C(=O)N1CCCCC1)CC2,0.36,5.85,3.38,1.1,0.39,0.48,-0.6,1.42,2.11,0.29
NC1(c2ccc(-c3nc4ccn5c(=O)[nH]nc5c4cc3-c3ccccc3)cc2)CCC1,-0.22,1.31,-1.83,0.28,0.4,0.14,0.62,0.61,0.66,0.17
C[C@@H](N)[C@H]1CC[C@H](C(=O)Nc2ccncc2)CC1,0.06,0.75,1.53,0.81,0.41,0.43,0.4,0.94,0.98,0.08
CC(C)NC[C@@H](C(=O)N1CCN(c2ncnc3c2[C@H](C)C[C@H]3O)CC1)c1ccc(Cl)cc1 [Ipatasertib (GDC-0068)],-0.05,0.18,-3.22,0.5,0.46,0.17,-0.53,0.38,1.25,0.21
CCc1ccc(/C=C2/SC(=S)NC2=O)cc1,0.22,2.65,-3.64,1.2,0.82,1,0.48,1.04,1.65,0.27
O=C(NOCC(O)CO)c1cc(Br)c(F)c(F)c1Nc1ccc(I)cc1F (stereo not given),0.44,0.69,0.91,0.42,0.68,0.96,0.65,1.13,1.14,-0.63
"CCCS(=O)(=O)Nc1ccc(F)c(C(=O)c2c[nH]c3ncc(-c4ccc(Cl)cc4)cc23)c1F [Vemurafenib (PLX4032, RG7204)]",0.61,10.3,-0.4,1.63,0.58,1.69,8.05,1.99,2.33,0.34
O=c1nc(N2CCOCC2)oc2c(-c3cccc4c3sc3ccccc34)cccc12,-0.05,1.07,1.26,-0.27,-0.09,-0.65,-1.74,0.33,0.14,0.66
COc1cc(Nc2ncc3c(n2)-c2ccc(Cl)cc2C(c2c(F)cccc2OC)=NC3)ccc1C(=O)O [Alisertib (MLN8237)],-0.1,10.3,5.74,0.02,0.19,0.06,2.21,0.35,0.77,0.11
CN1CCN(c2cccc(Nc3nc4c(-c5ccc(S(C)(=O)=O)cc5)cccn4n3)c2)CC1,0.63,5.82,6.48,0.11,0.63,0.2,4.09,0.43,0.46,-0.02
CONC(=O)c1ccccc1Nc1cc(Nc2cc(C)nn2C(C)C)ncc1Cl,0.41,5.58,8.82,0.25,0.17,0.39,6.46,0.47,1.77,0.55
CCOc1cc2ncc(C#N)c(Nc3ccc(OCc4ccccn4)c(Cl)c3)c2cc1NC(=O)/C=C/CN(C)C [Neratinib (HKI-272)],1.3,2.1,-0.55,0.73,0.56,0.35,0.45,0.9,1.96,0.81
C=CC(=O)Nc1cc(Nc2nccc(-c3c[nH]c4ccccc34)n2)c(OC)cc1N(C)CCN(C)C,0.51,11,-1.05,0.61,0.72,0.75,6.67,0.58,1.6,0.9
COc1cc2nccc(Oc3ccc(NC(=O)c4cn(C(C)C)c(=O)n(-c5ccc(F)cc5)c4=O)cc3F)c2cc1OC,0.32,11.1,2.27,0.34,-0.01,0.27,8.48,0.89,1.78,0.22
